Where “and” joins values, the source holds several entries; their conditions need not be identical. Equal values may be shown once.

The inhibition is the relative decrease from the control value, in per cent.

For the test, the target named is Apelin receptor (Homo sapiens) (UniProt P35414). The test can be described thus: APJ beta-arrestin recruitment blockade alongside CXCR6 – cell-based, DiscoveRx, panel, CHO-K1, counter-screen for CXCR6 antagonist project, SAR follow-up (AID 651598). The note with it: CHO-K1 PathHunter beta-arrestin luminescence, antagonist mode; run 5, at 80 µM (top of the series). For orientation: Activated receptors often draw arrestin, which recruitment assays turn into a signal.
Apelin receptor (Homo sapiens), sequence (P35414 whole entry, looked up): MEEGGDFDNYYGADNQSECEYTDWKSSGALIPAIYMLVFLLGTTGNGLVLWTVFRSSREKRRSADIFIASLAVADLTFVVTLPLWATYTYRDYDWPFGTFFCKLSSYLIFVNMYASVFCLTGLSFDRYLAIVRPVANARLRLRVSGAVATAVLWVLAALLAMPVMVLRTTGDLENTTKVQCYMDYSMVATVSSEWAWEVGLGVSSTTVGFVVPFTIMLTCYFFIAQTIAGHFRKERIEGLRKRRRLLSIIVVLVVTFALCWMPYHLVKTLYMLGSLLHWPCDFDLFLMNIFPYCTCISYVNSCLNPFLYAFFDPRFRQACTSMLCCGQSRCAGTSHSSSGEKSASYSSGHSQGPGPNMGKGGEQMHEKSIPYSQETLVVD
For `COc1cc(C(=O)NC2CC3CCCC(C2)N3CC(=O)Nc2ccccc2)cc(OC)c1OC` (stereo not drawn), the inhibition is 11% and 14.6% and 16%. In the case of `COc1cc(C(=O)NC2CC3CCC(C2)N3CC(=O)Nc2ccccc2)cc(OC)c1OC` (stereo not drawn), the inhibition is -14.1% and -9.09%. Turning to `COc1cc(C(=O)NC2CCN(CC(=O)Nc3ccccc3)CC2)cc(OC)c1OC`, the inhibition is -5.74%.
